A selection: hits, their analogues and other compounds. The true share with any hit is near 9.3%.
FLuc modulator = firefly luciferase modulation, counter-screen for miR-21 project; purified FLuc, Km substrates, luminescence inhibition; Potency, µM (highest dose often 57.5 µM), usual class: inhibitors; hit rate 6.9% among 360,000; note: nearly all actives have a fitted effect of over 55% in size
Target sequence (P08659 whole entry, looked up): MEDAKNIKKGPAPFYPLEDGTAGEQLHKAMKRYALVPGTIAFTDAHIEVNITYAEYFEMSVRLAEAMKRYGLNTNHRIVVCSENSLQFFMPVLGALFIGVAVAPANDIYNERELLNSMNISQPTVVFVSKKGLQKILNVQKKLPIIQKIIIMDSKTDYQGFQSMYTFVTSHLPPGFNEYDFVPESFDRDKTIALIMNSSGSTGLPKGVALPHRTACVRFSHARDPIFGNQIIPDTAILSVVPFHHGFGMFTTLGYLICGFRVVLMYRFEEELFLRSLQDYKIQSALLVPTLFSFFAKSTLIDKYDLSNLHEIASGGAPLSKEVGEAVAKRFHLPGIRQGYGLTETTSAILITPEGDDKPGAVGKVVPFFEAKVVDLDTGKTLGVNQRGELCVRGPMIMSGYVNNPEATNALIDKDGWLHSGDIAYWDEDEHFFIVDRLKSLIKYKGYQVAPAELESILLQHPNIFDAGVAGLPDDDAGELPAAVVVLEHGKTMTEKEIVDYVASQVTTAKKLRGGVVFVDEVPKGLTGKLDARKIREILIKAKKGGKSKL
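Purified P. pyralis luciferase (10nM final) with 10uM D-luciferin and 10uM ATP (Km levels) in 50mM Tris acetate pH 7.5, 10mM Mg acetate, 0.01% Tween-20, 0.05% BSA; qHTS 6-point titration, ~60 µM downward; luminescence read.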
ELG1 genotoxic = genotoxicity induction in ELG1-luciferase HEK293T cells; HEK293T ELG1-luciferase reporter, luminescence, 16 h; Potency, µM (doses to about 46 µM), actives largely listed as activators; hit rate 1.3% among 330,000; AID 504466; note: nearly all actives have a fitted effect of over 60% in size
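Luminescence read-out: rising ELG1-luciferase signal, reflecting elevated ELG1 protein under genetic stress, flags genotoxic compounds. Cells were treated for 16 hr at 37 °C before ONE-Glo detection.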
NPC1 prom act = NPC1 promoter activation | Huh7 NPC1 promoter luciferase reporter, 24 h | Potency, µM (series often up to 9.22 µM), actives largely listed as activators | hit rate 2.4% among 320,000; note: nearly all actives have a fitted effect of over 60% in size
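NPC1 promoter–luciferase Huh7 cells; 24 h compound; luminescence.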
SMN2 splice up = SMN2 splice variant enhancement | HEK293 SMN2-luciferase splicing reporter, luminescence, 30-36 h | Potency, µM (series often up to 46.1 µM), most hits filed as activators | hit rate 2.8% among 210,000 | AID 1458; note: nearly all actives have a fitted effect of over 55% in size
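HEK293 cells carry an SMN2 […]–luciferase reporter in which exon 7 inclusion puts luciferase in frame. Cells were plated 10-12 h before compound addition, then incubated 30-36 h at 37C. ONE-Glo luminescence was read; sodium butyrate at 4.5 mM final served as control.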
Rab9 promoter act = activates the Rab9 promoter; Potency, µM (doses to about 9.22 µM), most hits filed as activators; Huh7 Rab9 promoter-luciferase reporter, luminescence, 24 h; hit rate 2.8% among 320,000; note: nearly all actives have a fitted effect of over 60% in size
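Measured in stably transfected Huh7 cells bearing a Rab9 promoter–luciferase construct: 24 h compound treatment at 37 °C, followed by luminescence detection.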
ELG1 repair inh = inhibitors of ELG1-dependent DNA repair in HEK293T cells; HEK293T ELG1-luciferase reporter, luminescence, 16 h; DNA damage induced by 5-fluorouridine; Potency, µM (highest dose often 46.1 µM), hits mostly inhibitors; hit rate 2.3% among 330,000; note: nearly all actives have a fitted effect of over 55% in size
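HEK293T cells expressing luciferase-tagged ELG1 (2,000/well) received 5-Fluorouridine plus compound or DMSO for 16 hr at 37 °C. Luciferase was read by ONE-Glo luminescence after 30 min at room temperature.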
Numbers stand for hits; - = inactive; ? = inconclusive; . = no result given; [ ] = another dose, or the depositor's remark. Calls come from the whole dose curve; as a rule, active = well fitted curve in the direction sought with a large enough effect; inconclusive = small, poorly fitted or top-dose-only effect, or another doubt; inactive = no such curve, though single readings can be large; an effect the other way counts as inactive or inconclusive.

SMILES | FLuc modulator | ELG1 genotoxic | NPC1 prom act | SMN2 splice up | Rab9 promoter act | ELG1 repair inh
CN(C)CCNC(=O)c1ccc2c(c1)N(Cc1c(F)cccc1Cl)C(=O)c1ccccc1S2 | - | . | . | - | . | .
O=C(CSc1nnc(NC(=O)c2ccco2)s1)Nc1ccc(F)cc1F | ? | - | - | . | - | -
CCn1c(SCC(=O)Nc2ccc3c(c2)OCCO3)nnc1-c1cccnc1 | 24µM | - | - | . | - | -
COc1ccc(S(=O)(=O)Cc2ccc(C(=O)NCc3cccnc3)o2)cc1 | - | - | - | - | - | 15µM
COc1ccc(/C=N/OC(=O)Nc2ccccc2OC)cc1 | 8.49µM | ? | - | 15.8µM | ? | ?
N#Cc1ccc(NC2=NS(=O)(=O)c3ccccc32)cc1 | - | . | . | - | . | .
O=C(N/N=C/c1c(F)cccc1Cl)C1CC1 | - | - | - | . | - | -
Cc1ccc(/C=N/NC(=O)c2cccc(NC(=O)c3ccccc3Cl)c2)o1 | 17µM | - | - | . | - | -
Cc1cc(C(=O)CSc2nnnn2C)c(C)n1-c1ccc2c(c1)OCCO2 | 23.9µM | 10µM | 3.16µM | ? | 2.51µM | ?
CC(NS(=O)(=O)c1ccccc1)C(=O)NCCc1ccccn1 (configuration not stated) | - | - | - | - | - | -
O=C(Nc1ccc(N2CCN(C(=O)c3ccco3)CC2)cc1)c1ccccc1Br | - | - | - | . | - | -
CCc1ccc2c(c1)c1nnc(NN)nc1n2CC | - | - | - | - | - | 16µM
O=C(O)c1cccc(Oc2ncnc3sc4c(c23)CCCC4)c1 | ? | - | - | - | - | -
C/C(=N\Nc1nc2ccc(Cl)cc2o1)c1ccccc1 | 17µM | - | - | . | ? | ?
Clc1ccc(-n2ncc3c(NCC4CCCO4)ncnc32)cc1 (configuration not stated) | 1.7µM | ? | 0.63µM | 5µM | 0.45µM | ?
COc1ccc(CN=C(C)c2c(C(F)(F)F)[nH]n(-c3nc4ccccc4s3)c2=O)cc1 | 6.7µM | 15µM | ? | - | 4µM | ?
Cc1ccnc(NS(=O)(=O)c2ccc(NC(=O)/C=C/c3ccccc3)cc2)n1 | ? | - | - | . | - | -
CCS(=O)(=O)c1ccccc1C(=O)Nc1ccc(-c2nc3ccccc3s2)cc1 | 9.5µM | . | . | . | . | .
COC(=O)c1[nH]c2cc(OC)c(OC)cc2c1NC(=O)CN1CCN(Cc2ccccc2)CC1 | - | - | - | - | - | 1.58µM
O=C(NCc1ccccc1)c1c[nH]c2cc3c(cc2c1=O)OCCO3 | 2.4µM | ? | 3.2µM | 13µM | 2.5µM | ?
CCCCCc1ccc(-c2cn(CC3CCCCC3)nn2)cc1 | - | - | ? | . | 2µM | -
CCOc1ccc(CCn2c(-c3ccco3)nc3ccccc3c2=O)cc1OCC | - | - | - | ? | - | 9.2µM
O=C1CCC(=O)N1c1ccc(-c2nc3ccccc3s2)cc1 | 0.54µM | ? | 0.45µM | 10µM | 0.35µM | ?
COC(=O)c1[nH]c2ccccc2c1NC(=O)CN1CCN(C/C=C/c2ccccc2)CC1 | - | - | - | - | - | 8.2µM
COC(=O)c1[nH]c2ccc(C)cc2c1NC(=O)CN1CCC(C)CC1 | - | - | - | ? | - | -
SMILES | FLuc modulator | ELG1 genotoxic | NPC1 prom act | SMN2 splice up | Rab9 promoter act | ELG1 repair inh
O=C(O)c1cccc(N2C(=O)c3ccc(C(=O)c4cccc([N+](=O)[O-])c4)cc3C2=O)c1 | - | - | - | . | - | -
O=C(Nc1ccc2nc(-c3cccs3)[nH]c2c1)c1ccco1 | 7.57µM | - | - | ? | ? | ?
CCOP(=O)(OCC)/C(=C/N1CCCCC1)NC(=O)c1ccccc1 | - | - | - | . | - | ?
CC1CCCN(C(=O)c2cc3ccc4cccnc4c3[nH]2)C1 (configuration not stated) | 0.43µM | . | . | . | . | .
COc1ccccc1N1CCN(/N=C/c2cccc(OC)c2O)CC1 | 7.6µM | ? | ? | 25µM | ? | ?
NS(=O)(=O)c1ccc(Nc2ccc3cc(S(=O)(=O)N4CCCCC4)ccc3n2)cc1 | - | - | - | . | - | -
Cc1cc(C(=O)Nc2ccccc2)oc1C | 12µM | ? | ? | 20µM | 2.8µM | ?
Cc1cccc(N(C(=O)CNC(=O)c2ccco2)C(C(=O)NC2CCCCC2)c2cccnc2)c1 (configuration not stated) | - | - | - | . | - | -
Cc1oc(-c2cccc(C(F)(F)F)c2)nc1CN1CCOCC1 | 26.9µM | ? | - | . | ? | ?
Brc1ccccc1-n1ncc2c1ncn1nc(Cc3ccccc3)nc21 | 16.9µM | . | . | - | . | .
OC(Cn1cncn1)(Cn1cncn1)c1ccc(F)cc1F | . | . | . | - | . | .
CSc1cccc(NS(=O)(=O)c2ccc3c(c2)CCN3C(C)=O)c1 | - | - | - | . | - | ?
COc1ccc(/C=N/n2c(SC)nnc2-c2ccccc2)c(OC)c1OC | - | - | - | 14µM | - | 8.2µM
NC(=O)/C(=C\c1ccncc1)c1cccc2ccccc12 | - | - | - | -[9.22 µM] | - | -
O=C(CN1C(=O)NC2(CCCCC2)C1=O)Nc1nc2c(F)cc(F)cc2s1 | - | - | - | . | - | -
CCN(CC)C(=O)c1cc2sc3ccccc3c2s1 | 9.5µM | ? | 2.8µM | - | 3.2µM | ?
COc1cc2c(cc1OC)C(COc1ccccc1OC)N(C(C)=O)CC2 (configuration not stated) | - | - | - | . | - | -
CSc1nc2nc(-c3ccccc3)cc(=O)n2[nH]1 | 6.75µM | ? | - | ? | - | ?
Cc1ccc(-c2nnc(COc3cccc(-n4cnnn4)c3)o2)cc1 | 19µM | - | - | - | - | -
CS(=O)(=O)N1CCC2(CC1)CN(c1ccc(-c3ccccc3)cc1)C2 | . | . | . | - | . | .
CC(=O)Oc1ccc(-c2csc(Nc3ccc(S(N)(=O)=O)cc3)n2)cc1 | - | - | - | . | - | -
CC(=O)Nc1ccccc1OCc1nnc(-c2ccc(Cl)cc2)o1 | ? | - | - | ? | - | ?
O=c1[nH]c2cc3c(cc2cc1C(c1nnnn1Cc1ccccc1)N1CCCCCC1)OCCO3 (configuration not stated) | - | - | - | - | - | ?
COC(=O)c1cc(NC(=O)c2nn(C)c3c2COc2ccccc2-3)cc(C(=O)OC)c1 | - | . | . | . | . | .
CN(C)S(=O)(=O)c1ccc(C(=O)OCC(=O)c2csc(N3CCCCC3)n2)cc1 | ? | - | - | . | - | ?
Cc1nn(C)cc1CNC(=O)Nc1ccc(Cl)c(Cl)c1 | 24µM | 13µM | 3.2µM | - | 2.5µM | ?
CCCCNC(=O)C1CCN(Cc2ccc(OCc3ccccc3)cc2)CC1 | 19µM | ? | ? | ? | ? | ?

Bioassay records (PubChem)
